Laboratory results from PMC4336329 (PLoS ONE, 2015).
The whole screen tested about 310,000 compounds, of which about 14,000 (4.5%) showed an effect of 50% or more. Effects have a minus sign here. This is one part of a sample in which strong results are shown more often than they occur.

biological target: human ether-à-go-go-related gene (hERG) potassium channel (human, UniProt Q12809); experiment: primary screen, population patch clamp on CHO cells stably expressing hERG; higher = less effect of the substance
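Further: peak tail current of the secondary pulse compared with the same well before compound.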

Sequence of human ether-à-go-go-related gene (hERG) potassium channel (Q12809 whole entry, looked up): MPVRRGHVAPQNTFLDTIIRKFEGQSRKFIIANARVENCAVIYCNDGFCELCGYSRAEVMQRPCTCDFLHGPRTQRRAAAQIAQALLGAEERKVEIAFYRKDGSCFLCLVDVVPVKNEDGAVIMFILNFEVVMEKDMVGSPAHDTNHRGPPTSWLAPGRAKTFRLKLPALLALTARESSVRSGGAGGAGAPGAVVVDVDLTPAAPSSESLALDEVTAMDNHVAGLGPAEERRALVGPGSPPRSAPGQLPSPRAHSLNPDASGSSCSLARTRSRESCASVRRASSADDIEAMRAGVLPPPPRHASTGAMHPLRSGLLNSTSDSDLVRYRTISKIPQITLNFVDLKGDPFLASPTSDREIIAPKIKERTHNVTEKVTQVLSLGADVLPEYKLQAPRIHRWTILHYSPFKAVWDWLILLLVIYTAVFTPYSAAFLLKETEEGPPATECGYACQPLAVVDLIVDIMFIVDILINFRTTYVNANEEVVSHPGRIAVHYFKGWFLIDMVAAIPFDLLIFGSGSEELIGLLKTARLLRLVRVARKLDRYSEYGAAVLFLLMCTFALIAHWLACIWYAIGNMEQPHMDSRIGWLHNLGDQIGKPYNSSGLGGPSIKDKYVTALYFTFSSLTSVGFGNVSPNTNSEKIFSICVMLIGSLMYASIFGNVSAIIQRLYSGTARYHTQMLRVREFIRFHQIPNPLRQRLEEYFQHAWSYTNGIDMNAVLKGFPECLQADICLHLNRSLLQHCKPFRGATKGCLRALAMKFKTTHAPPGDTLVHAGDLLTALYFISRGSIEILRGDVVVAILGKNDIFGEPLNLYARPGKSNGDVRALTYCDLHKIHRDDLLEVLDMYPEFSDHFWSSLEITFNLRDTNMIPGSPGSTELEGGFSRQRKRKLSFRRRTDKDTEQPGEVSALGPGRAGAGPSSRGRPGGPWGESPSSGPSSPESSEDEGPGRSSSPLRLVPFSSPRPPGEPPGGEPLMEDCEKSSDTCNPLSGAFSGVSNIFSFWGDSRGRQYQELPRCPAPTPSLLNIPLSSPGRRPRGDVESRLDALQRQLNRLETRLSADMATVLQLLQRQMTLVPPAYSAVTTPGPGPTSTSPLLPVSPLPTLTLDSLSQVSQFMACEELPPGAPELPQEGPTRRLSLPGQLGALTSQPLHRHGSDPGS

Structure (SMILES)	hERG current change (%, negative = inhibition) at 10uM [%]
COCCCN(C)C1CCN(C(=O)Nc2ccc(F)cc2)CC1	-28.8
Fc1cccc(NC(=S)Nc2ccc(Br)cc2)c1	10.3
O=C(COc1ccc(Br)cc1Cl)NC(=O)NC1CCCC1	-9.03
Cc1ccc(-n2c(=O)[nH]c3c(C(N)=O)nc(CC(C)C)nc32)cc1	4.8
COc1cc(CN(C)CCc2ccccn2)cc(OC)c1OC.O=C(O)C(=O)O	-11.6
O=C(NCCCn1ccnc1)/C(=C\c1ccccc1F)NC(=O)c1ccccc1	-75
c1ccc(CC2CCN(c3nnnn3-c3ccccc3)CC2)cc1	-13.1
O=C(N/N=C/c1cc(Br)cc(Br)c1O)c1ccncc1	15.6
CCN1CCN(c2ccc(NC(=O)COc3ccc([N+](=O)[O-])cc3)cc2)CC1	-54.3
Cc1ccc(OCC(=O)N2CCCC(N3CCN(c4ccc(F)cc4)CC3)C2)cc1 (stereo not shown)	-101
CC(=O)Nc1ccc(NC(=O)C2CCN(C(=O)c3ccc([N+](=O)[O-])cc3)CC2)cc1	-0.926
Cc1nn(C)c(C)c1S(=O)(=O)N1CCCC(C(=O)N2CCN(c3ccc(Cl)cc3)CC2)C1 (stereo not shown)	-70.4
CCOC(=O)C1(CCCc2ccccc2)CCN(Cc2cnn(C)c2)CC1	-71.6
Cc1ccc2cc(C(=O)O)c(C)nc2c1	11.6
N#Cc1nc(COc2cccc(Cl)c2)oc1NCc1ccco1	-16.8
COc1ccc(NC(=O)C2CCCN(c3c4c(nc5ncnn35)CCC4)C2)cc1 (stereo not shown)	-61.6
C=CCn1c(SCC(=O)N2CCN(c3ccc(F)cc3)CC2)nnc1-c1ccco1	-70.2
Nc1nc(SCC(=O)Nc2ccc([N+](=O)[O-])cc2Br)n[nH]1	3.65
COc1ccc(N2C(=O)NC(=O)/C(=C/c3cccc(OC(=O)c4cccs4)c3)C2=O)cc1Cl	-2.57
Cc1ccc[n+](CC(=O)c2ccc(-c3ccccc3)cc2)c1.[Br-]	-52.4
COc1ccc(S(=O)(=O)N2CCCCC2)cc1NC(=O)c1ccc([N+](=O)[O-])o1	-2.81
CSCCC(NC(=O)COc1ccccc1)C(=O)N(C)Cc1cccc(F)c1 (stereo not shown)	-37.9

Structure (SMILES)	hERG current change (%, negative = inhibition) at 10uM [%]
Cc1ccc(S(=O)(=O)N2CCCCC2)cc1NC(=O)c1cc2ccccc2o1	-7.85
O=C(CCl)NN1C(=O)NC(c2ccccc2)(c2ccccc2)C1=O	11.2
COc1cccc(-n2nnc(S(=O)(=O)c3ccc(C)cc3)c2N)c1	10.5
COc1ccccc1N1CCN(C(=O)c2cc3c(=O)n4cccc(C)c4nc3s2)CC1	-11.2
COc1ccc(S(=O)(=O)N2CCC(C(=O)NC3(C)CCS(=O)(=O)C3)CC2)cc1OC (stereo not shown)	7.87
O=C(CN1C(=O)CCOc2ccccc21)Nc1ccc(Cl)c(S(=O)(=O)N2CCOCC2)c1	-7.44
Cc1ccc2c(C)c(C(=O)Nc3c(C)n(C)n(-c4ccccc4)c3=O)oc2c1	-2.96
CCN1CCN(C(c2cccs2)C(C)NC(=O)Oc2ccccc2)CC1 (stereo not shown)	-38.5
O=C(N/N=C/c1cc([N+](=O)[O-])ccc1O)C12CC3CC(CC(C3)C1)C2	8.39
Cc1ccc(CN2CCN(Cc3cccn3-c3ccccn3)CC2CCO)cc1 (stereo not shown)	-82
CC(C)C(C(=O)NC(C)(C)C)N(CCN1CCOCC1)C(=O)CNS(=O)(=O)c1ccccc1 (stereo not shown)	0.875
COC(=O)Oc1ccc(/C=N/NS(=O)(=O)c2ccccc2)cc1OC	21.2
O=C1C2=C(SCCS2)C(=O)N1CCCO	4.66
COc1cc(C2Nc3ccccc3C(=O)N2c2ccccc2)c(Br)cc1OCC(=O)O (stereo not shown)	0.108
CCCCCC(=O)Nc1cccc(C2=NOC3(C2)C[C@H](C(N)=O)N(C(=O)CC)C3)c1 (stereo partly shown)	6.18
O=C(Cn1ncc2c(=O)oc3ccccc3c21)N1CCC(N2CCCCC2)CC1	-5
CN(CCCNC(=O)c1cc2c(Cl)nc3ccccc3c2s1)Cc1ccccc1	-44.3
COc1ccc2sc(C)nc2c1NC(C)=O	9.21
CC(NC(=O)COC(=O)Cc1ccsc1)C1CC2CCC1C2 (stereo not shown)	-12.1
Cc1ccc2c(c1)N(C(=O)CCC(=O)NCCCN1CCN(C)CC1)CC(C)O2 (stereo not shown)	9.95
NNC(=O)COc1ccc(F)cc1	9.33
Cc1nc2cc(F)ccc2n1C1CCN(S(=O)(=O)c2ccccc2)CC1	-48.6

Structure (SMILES)	hERG current change (%, negative = inhibition) at 10uM [%]
COC(=O)c1c(C)nc(C)c(C(=O)OC)c1-c1ccc(OC)cc1	-7.69
CN1CCC(N(C)CC(O)c2ccccc2)CC1.O=C(O)C(=O)O (stereo not shown)	-6.05
CCOC(=O)N/N=C(\C)c1cccs1	20.2
CCc1nnc(NC(=O)CSc2ccc(-c3nc4ccccc4[nH]3)cn2)s1	5.82
CCN1CCN(S(=O)(=O)c2cc(C(=O)O)ccc2Cl)CC1.Cl	-3.34
CN1C(=O)C2ON(c3ccccc3)C(c3cccs3)C2C1=O (stereo not shown)	-13.6
CC(C)Cc1nnc(NC(=O)CCC(=O)N2CCC(C)CC2)s1	0.442
CCOc1ccc(NC(=O)CSc2ccc3nnc(-c4cccnc4)n3n2)cc1	-54.7
CCCc1cc(=O)oc2cc(OCC(=O)N3CCN(C(=O)C4COc5ccccc5O4)CC3)ccc12 (stereo not shown)	-65.9
CCO[C@H]1OC(C(=O)N2CCCCCCC2)=C[C@@H](c2ccc(C(F)(F)F)cc2)[C@@H]1CCCO	-50.5
COc1cc(OC)cc(-c2nc(-c3ccccc3)no2)c1	5.45
COc1cc(NC(=O)c2cccc(C)c2)c(OC)cc1NC(=O)CN1CCOCC1	-3.88
CC(=O)Nc1cccc(NC(=O)CSc2nccn2Cc2ccco2)c1	14
COCC1CCN(C(=O)C2CCN(c3nc(-c4ccccc4)nc4c3CCC4)CC2)C1 (stereo not shown)	-76.5
COCCn1c(SCC(=O)NC2CCCCC2)nc2c(c1=O)SCC2	-11.2
O=C(NCC1CCCO1)c1cc2c([nH]c3ccccc32)c(-c2cccc(Cl)c2)n1 (stereo not shown)	-20.5
O=S(=O)(c1ccccc1)N1CCCCC1c1cccnc1 (stereo not shown)	2.3
CC(=O)N1c2ccc(S(=O)(=O)N3CCC(C(=O)Nc4cccc(Cl)c4)CC3)cc2CC1C (stereo not shown)	15.1
CCCCOc1ccccc1N1CCN(CCCN2C(=O)C3CCCN3C2=O)CC1.Cl (stereo not shown)	-56.7
COc1cccc(NC(=O)CSc2nnc3c(n2)[nH]c2ccc(C)cc23)c1	8.36
Cc1ccc(Cl)cc1N1CCN(CC(=O)Nc2ccc(CN3CCCCC3)cc2)CC1.Cl	-71.1
O=C1NC(=O)C(=Cc2ccc(N3CCOCC3)cc2)C(=O)N1	12.9

Structure (SMILES)	hERG current change (%, negative = inhibition) at 10uM [%]
CCSc1nnc(SCC(=O)N2CCN(C(=O)c3ccco3)CC2)s1	-33.4
O=c1[nH]c2cc3c(cc2cc1CN(Cc1cccnc1)C(=S)NCc1ccco1)OCO3	-52.5
C=CCNC(=O)c1onc(CSc2ccc(F)c(F)c2)c1C(=O)O	22.4
O=c1c2ccccc2nc(-c2ccccc2)n1-c1ccccc1O	16.1
CN(CC(=O)Nc1ccc(N2CCOCC2)cc1)C(=O)CCNC(=O)c1ccc(Br)cc1	3.43
COc1ccc(S(=O)(=O)C(C#N)c2nc3ccccc3nc2N2CCC(C)CC2)cc1 (stereo not shown)	18.6
CC1(C)CC(=O)C2=C(C1)N(Cc1ccc(F)cc1)C(=O)C2(NC(=O)c1cccnc1)C(F)(F)F (stereo not shown)	-5.55
CCn1nnnc1SCC(=O)Nc1cccc(NC(C)=O)c1	-1.06
Cc1ccc(-c2ccc(CCC(=O)O)n2Cc2ccco2)cc1	12.2
COc1ccc2c(c1)C=C(C(=O)NCc1ccc(Cl)cc1)CO2	-67
CN1CCN(CCNC(=O)c2ccc3nc(-c4ccc(F)cc4)c(-c4ccc(F)cc4)nc3c2)CC1	-50.6
Cc1c(/C=N/n2cnnc2)c2ccccc2n1C	1.25
COc1ccc(S(=O)(=O)N2CCN(CC(=O)Nc3cc(Cl)ccc3Cl)CC2)cc1	-7.44
C#CCOCCOCCOCCNc1nc(N2CCN(C(=O)Cn3cc(CCC[NH+]=C(N)N)nn3)CC2)nc(N2CCN(C(=O)[C@H](CCCC[NH3+])n3cc(CCCC)nn3)CC2)n1.[Cl-]	7.39
CCCn1c2ccccc2c2cc(C(=O)O)ccc21	6.24
CCCn1c(=O)c2c(nc3n2CCN3Cc2ccco2)n(C)c1=O	-5.94
COc1ccc(CN2CCN(Cc3cccc(OC)c3)C(CCO)C2)cc1 (stereo not shown)	-45.8
CCOC(=O)C1CCN(C(=O)COC(=O)Cc2ccc(Cl)cc2)CC1	-22.7
CCc1ccc(CN(C)C(=O)c2cc(=O)c3ccccc3o2)cc1	-66.4
